From PubChem BioAssay
Calls of active or inactive are those of the source. Unless noted, no rule for the calls is given here.

How the values were obtained:
[1] = test system: Wnt5a (protein binding on small-molecule microarray); assay: small molecules binding Wnt5a protein – biophysical, small-molecule microarray, 635/667 nm fluorescence, primary screen (AID 1142); conditions: 635 nm fluorescence, higher = more signal;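 also: fluorescence read at 667 nm with signal to noise per printed feature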
[2] = ATP-based viability of Huh7 replicon cells – cell-based, CellTiter-Glo luminescence, basal, 48 h, cytotoxicity control for HCV replication inhibitor project, primary screen (AID 1143); conditions: higher = more signal, called active from +8 up or from −8 down;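 also: Huh7 hepatoma cells carrying a hepatitis C replication reporter with no stimulus; test concentration not given here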
[3] = Pseudomonas biofilm growth suppression – PAO1 strain, BacTiter-Glo luminescence, LB-PBS, primary screen (AID 1144); conditions: P. aeruginosa PAO1 biofilm, 12 h, higher = more signal
[4] = basal CRE-LacZ reporter activity in PC12 – cell-based, unstimulated, primary screen (AID 1145); conditions: no forskolin, luminescence, 4.5 h, higher = more signal, called active from +8 up or from −8 down
[5] = forskolin-driven CRE-LacZ activity in PC12 – cell-based, CRE-LacZ reporter, forskolin-stimulated, primary screen (AID 1146); conditions: luminescence, 4.5 h, higher = more signal, called active from +8 up or from −8 down;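 also: PC12 cells with 6xCRE LacZ reporter stimulated by forskolin 10 µM; beta-galactosidase reporter signal reflecting CREB driven transcription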
[6] = target: Streptavidin (Streptomyces avidinii) (UniProt P22629); assay: compounds binding control protein streptavidin – biophysical, small-molecule microarray, 635/667 nm fluorescence, artefact control for SMM compound annotation, primary screen (AID 1147); conditions: higher = more signal;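 also: signal reflects streptavidin binding to arrayed compounds as a control protein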
Streptavidin (Streptomyces avidinii), sequence (P22629 whole entry, looked up): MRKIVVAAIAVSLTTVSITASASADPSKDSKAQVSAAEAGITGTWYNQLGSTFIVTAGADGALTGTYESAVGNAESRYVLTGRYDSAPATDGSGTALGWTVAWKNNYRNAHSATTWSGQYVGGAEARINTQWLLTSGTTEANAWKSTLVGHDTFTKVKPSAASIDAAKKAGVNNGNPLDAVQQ

[7] = probe aInhba binding on compound microarray – biochemical, small-molecule microarray, 635/667 nm fluorescence, primary screen (AID 1148); conditions: higher = more signal;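 also: score merges 667nm spot fluorescence with signal-to-noise for antibody binding to printed compounds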
[8] = target: Torsin-1A (Homo sapiens) (UniProt O14656); assay: TOR1A wild-type binding on microarray – cell lysate, small-molecule microarray, lysate, 635/667 nm, primary screen (AID 1149); conditions: COS7 hTOR1A-WT lysate, 635 nm fluorescence, higher = more signal
Torsin-1A (Homo sapiens), sequence (O14656 whole entry, looked up): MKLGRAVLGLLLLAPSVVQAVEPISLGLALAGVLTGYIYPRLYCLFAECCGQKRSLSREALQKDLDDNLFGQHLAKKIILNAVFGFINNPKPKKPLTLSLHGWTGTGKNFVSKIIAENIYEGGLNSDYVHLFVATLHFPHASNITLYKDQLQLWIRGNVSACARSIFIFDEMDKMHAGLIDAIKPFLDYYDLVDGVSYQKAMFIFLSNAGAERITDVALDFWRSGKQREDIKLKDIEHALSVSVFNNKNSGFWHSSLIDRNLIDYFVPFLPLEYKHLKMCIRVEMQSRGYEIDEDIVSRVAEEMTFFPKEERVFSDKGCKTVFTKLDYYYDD

[9] = target: Torsin-1A (Homo sapiens) (UniProt O14656); assay: torsin A mutant lysate binding on microarrays – cell lysate, small-molecule microarray, COS7 lysate, 635/667 nm fluorescence, primary screen (AID 1150); conditions: COS7 hTOR1A mutant lysate, 635 nm fluorescence, higher = more signal;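 also: score pools 667 nm emission and signal to noise measuring lysate protein binding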
[10] = test system: Sonic hedgehog protein (Shh); assay: Sonic hedgehog microarray binding compounds – biochemical, small-molecule microarray, 635/667 nm fluorescence, primary screen (AID 1151); conditions: 635 nm fluorescence, higher = more signal;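 also: Shh protein binding to compounds spotted on small-molecule microarray slides; score combines spot fluorescence intensity with signal-to-noise across triplicate slides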
[11] = optical density shifts of acrAB sulA E. coli – strain DRC41, OD650, 48 h, E. coli filamentation inducer project, primary screen (AID 1152); conditions: higher = more signal, called active from +8 up or from −8 down;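 also: E. coli MC1000 strain DRC41 lacking acrAB efflux pump and sulA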
[12] = probe aLefty1 binding on compound microarray – biochemical, small-molecule microarray, 635/667 nm fluorescence, primary screen (AID 1153); conditions: higher = more signal;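 also: score merges spot fluorescence with signal-to-noise ratio from the scanned slide images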
[13] = plasmodial surface anion channel blockers, osmotic lysis – cell-based, P. falciparum Indochina, OD700, 1 h, primary screen (AID 1154); conditions: P. falciparum Indochina infected RBC osmotic lysis, higher = more signal, called active from +8 up or from −8 down
[14] = plasmodial surface anion channel blockers, osmotic lysis – cell-based, P. falciparum Indochina, OD700, 2 h, primary screen (AID 1155);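 also: lysis reports solute entry through the parasite surface anion channel PSAC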; conditions: P. falciparum Indochina infected erythrocytes, higher = more signal, called active from +8 up or from −8 down
[15] = changes in parasitized red cell lysis, either direction – P. falciparum Indochina, OD700, 3 h, PSAC antagonist project, primary screen (AID 1156); conditions: P. falciparum-infected erythrocytes, osmotic lysis, higher = more signal, called active from +8 up or from −8 down
[16] = plasmodial surface anion channel blockers, osmotic lysis – cell-based, P. falciparum Indochina, OD700, 18 h, primary screen (AID 1157); conditions: P. falciparum Indochina infected erythrocytes, osmotic lysis OD700, 18 h; higher = more signal, called active from +8 up or from −8 down
[17] = S6 kinase pathway phospho-S6 level changes – cell-based, A549, cytoblot, luminescence, serum-stimulated, primary screen (AID 1158); conditions: 5 h, higher = more signal;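 also: serum-stimulated A549 lung adenocarcinoma cells; signal is phosphorylated S6 detected by cytoblot immunostaining with HRP secondary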
[18] = target: NADPH oxidase 2 (Homo sapiens) (UniProt P04839); assay: compounds shifting NOX2 Amplex Red fluorescence – cell-based, HEK293-NOX2, PMA-stimulated, NOX inhibitor project, primary screen (AID 1159); conditions: 45 min, higher = more signal, called active from +8 up or from −8 down; also: test concentration not given here
NADPH oxidase 2 (Homo sapiens), sequence (P04839 whole entry, looked up): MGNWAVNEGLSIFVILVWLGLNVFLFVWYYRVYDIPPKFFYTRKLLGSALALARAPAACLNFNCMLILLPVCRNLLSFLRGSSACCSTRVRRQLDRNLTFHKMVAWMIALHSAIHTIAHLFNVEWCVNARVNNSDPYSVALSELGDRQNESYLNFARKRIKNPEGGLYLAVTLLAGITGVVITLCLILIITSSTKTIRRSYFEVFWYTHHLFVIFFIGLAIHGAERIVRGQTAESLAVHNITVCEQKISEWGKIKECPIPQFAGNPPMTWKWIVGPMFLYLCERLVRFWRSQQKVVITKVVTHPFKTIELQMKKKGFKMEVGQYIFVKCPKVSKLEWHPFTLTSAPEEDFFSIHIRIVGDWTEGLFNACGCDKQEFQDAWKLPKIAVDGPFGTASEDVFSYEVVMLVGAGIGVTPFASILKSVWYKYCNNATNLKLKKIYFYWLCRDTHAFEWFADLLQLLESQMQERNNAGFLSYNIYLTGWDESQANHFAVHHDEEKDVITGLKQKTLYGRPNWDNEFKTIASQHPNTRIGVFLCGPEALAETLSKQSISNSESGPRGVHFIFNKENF

[19] = target: NADPH oxidase 4 (Homo sapiens) (UniProt Q9NPH5); assay: compounds shifting NOX4 Amplex Red fluorescence – cell-based, HEK293-NOX4, tetracycline-induced, NOX inhibitor project, primary screen (AID 1160); conditions: HEK293-NOX4, Amplex Red H2O2 fluorescence, 45 min; higher = more signal, called active from +8 up or from −8 down
NADPH oxidase 4 (Homo sapiens), sequence (Q9NPH5 whole entry, looked up): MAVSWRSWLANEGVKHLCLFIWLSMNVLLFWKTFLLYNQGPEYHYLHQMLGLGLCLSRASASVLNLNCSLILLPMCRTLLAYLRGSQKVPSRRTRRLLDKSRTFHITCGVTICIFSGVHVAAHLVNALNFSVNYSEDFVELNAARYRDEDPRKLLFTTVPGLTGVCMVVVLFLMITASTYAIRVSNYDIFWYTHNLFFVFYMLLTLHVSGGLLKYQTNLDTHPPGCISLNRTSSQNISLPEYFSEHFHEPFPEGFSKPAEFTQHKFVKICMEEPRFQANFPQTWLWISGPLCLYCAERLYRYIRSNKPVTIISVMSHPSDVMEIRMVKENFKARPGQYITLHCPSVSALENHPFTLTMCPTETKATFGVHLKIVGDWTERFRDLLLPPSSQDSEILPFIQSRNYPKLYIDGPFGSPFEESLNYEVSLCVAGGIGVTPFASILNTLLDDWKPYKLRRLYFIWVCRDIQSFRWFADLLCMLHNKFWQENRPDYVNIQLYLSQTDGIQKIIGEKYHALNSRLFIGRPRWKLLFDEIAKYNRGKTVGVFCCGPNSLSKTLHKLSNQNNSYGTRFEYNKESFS

[20] = target: NADPH oxidase 5 (Homo sapiens) (UniProt Q96PH1); assay: compounds shifting NOX5 Amplex Red fluorescence – cell-based, HEK293-NOX5, NOX inhibitor project, primary screen (AID 1161); conditions: HEK293-NOX5, ionomycin, 45 min, higher = more signal
NADPH oxidase 5 (Homo sapiens), sequence (Q96PH1 whole entry, looked up): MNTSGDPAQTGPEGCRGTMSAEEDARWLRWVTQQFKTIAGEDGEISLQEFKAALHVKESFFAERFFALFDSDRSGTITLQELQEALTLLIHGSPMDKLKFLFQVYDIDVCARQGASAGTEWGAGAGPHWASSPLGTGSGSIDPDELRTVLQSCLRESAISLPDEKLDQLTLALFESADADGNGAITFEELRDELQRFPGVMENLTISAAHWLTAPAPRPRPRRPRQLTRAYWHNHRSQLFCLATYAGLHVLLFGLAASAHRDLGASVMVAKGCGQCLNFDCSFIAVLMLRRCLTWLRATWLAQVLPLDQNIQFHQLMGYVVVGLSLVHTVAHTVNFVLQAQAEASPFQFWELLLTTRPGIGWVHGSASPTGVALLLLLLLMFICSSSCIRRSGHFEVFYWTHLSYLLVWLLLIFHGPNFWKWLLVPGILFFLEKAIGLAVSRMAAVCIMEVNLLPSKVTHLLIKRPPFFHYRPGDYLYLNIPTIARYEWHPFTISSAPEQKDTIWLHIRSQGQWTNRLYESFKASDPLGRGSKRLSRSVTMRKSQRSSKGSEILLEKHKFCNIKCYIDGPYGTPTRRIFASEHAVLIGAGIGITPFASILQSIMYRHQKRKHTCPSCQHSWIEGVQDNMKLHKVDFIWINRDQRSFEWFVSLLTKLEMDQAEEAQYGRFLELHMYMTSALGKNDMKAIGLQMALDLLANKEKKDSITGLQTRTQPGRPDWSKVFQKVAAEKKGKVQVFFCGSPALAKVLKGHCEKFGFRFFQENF

Compound	composite z-score [1]	z-score [2]	z-score [3]	z-score [4]	z-score [5]	composite z-score [6]	composite z-score [7]	composite z-score [8]	composite z-score [9]	composite z-score [10]	z-score [11]	composite z-score [12]	z-score [13]	z-score [14]	z-score [15]	z-score [16]	z-score [17]	z-score [18]	z-score [19]	z-score [20]
CC(C)C[C@@H]1NC(=O)C([C@@H](C)OCc2ccccc2)NC(=O)[C@@]23C(=O)N[C@@H](Cc4ccccc4)C2[C@H](C)[C@@]2(C)O[C@H]2C3/C=C/CC/C=C/CNC1=O (stereo not given in full)	0.237	-4.9 (inactive)	-0.469 (inactive)	1.76 (inactive)	-1.52 (inactive)	0.264	-0.206	-0.608	0.32	1.07	0.757 (inactive)	-0.164	1.35 (inactive)	-0.601 (inactive)	-0.0722 (inactive)	-1.61 (inactive)	0.189	0.681 (inactive)	0.98 (inactive)	-0.24
CC(C)CNC(=O)[C@@H]1c2ccccc2C(=O)N(C2Cc3ccccc3C2)[C@H]1c1ccc(CO)cc1	-0.0027	-0.13 (inactive)	0.92 (inactive)	0.118 (inactive)	-0.748 (inactive)	-0.861	-0.106	-1.03	0.0877	0.436	1.93 (inactive)	0.0861	3.11 (inactive)	0.693 (inactive)	1.18 (inactive)	0.232 (inactive)	0.0629	0.182 (inactive)	1.12 (inactive)	0.105
COC(=O)[C@@]1(Cc2ccc(OC)cc2)[C@H]2c3cc(C(=O)N(C)C)n(Cc4ccsc4Br)c3C[C@H]2CN1C(=O)c1ccccc1	0.286	-0.21 (inactive)	0.00572 (inactive)	0.597 (inactive)	0.217 (inactive)	0.705	0.571	-0.0008	0.808	0.105	-0.218 (inactive)	0.456	4.25 (inactive)	1.16 (inactive)	0.57 (inactive)	0.814 (inactive)	-0.87	0.555 (inactive)	0.536 (inactive)	0.316
CN(C)CCCC[C@@H]1NC(=O)[C@H]2C[C@@H](C(=O)NCc3ccc(F)cc3)[C@@H](c3ccc(O)cc3)N2C1=O	0.727	0.0491 (inactive)	0.792 (inactive)	0.0084 (inactive)	-0.19 (inactive)	-0.122	0.0676	1.12	0.587	2.15	0.104 (inactive)	0.364	1.2 (inactive)	-0.0251 (inactive)	-6.5 (inactive)	0.153 (inactive)	-0.449	0.0836 (inactive)	0.799 (inactive)	0.195
[N-]=[N+]=NCc1ccccc1C[C@@]1(C(=O)O)N=C(c2ccc(OCCCO)cc2)O[C@@H]1c1ccccc1CN=[N+]=[N-]	0.561	-1.96 (inactive)	-0.595 (inactive)	-0.996 (inactive)	-1.4 (inactive)	0.465	0.353	1.28	0.171	0.447	0.583 (inactive)	0.313	22.1 (active)	4.92 (inactive)	-0.995 (inactive)	-0.336 (inactive)	1.03	0.887 (inactive)	1.54 (inactive)	2.03
CCCCN1CC=CC23O[C@@H]4/C=C\CCC(C)OC(=O)C4[C@H]2C(=O)N(C(C)CO)[C@@H]3C1=O (stereo not given in full)	-0.0151	0.24 (inactive)	-0.297 (inactive)	-0.497 (inactive)	-0.21 (inactive)	-0.447	-0.161	-0.185	-1.01	-0.0387	0.0581 (inactive)	-0.331	1.82 (inactive)	-0.0918 (inactive)	1.19 (inactive)	0.16 (inactive)	-0.0969	0.809 (inactive)	-0.42 (inactive)	1.27
[N-]=[N+]=NCc1ccccc1C[C@]1(C(=O)N2CCOCC2)N=C(c2ccc(OCCCO)cc2)O[C@H]1c1ccccc1CN=[N+]=[N-]	1.42	-3.43 (inactive)	-0.52 (inactive)	0.778 (inactive)	-1.32 (inactive)	1.24	1.28	0.3	0.863	-0.0561	0.341 (inactive)	1.15	17.5 (active)	3.97 (inactive)	2.79 (inactive)	1.15 (inactive)	1.02	-0.647 (inactive)	0.782 (inactive)	2.13
COCCOC(=O)N1C(=O)[C@@]2(c3cc(C#CCCO)ccc31)[C@H](c1ccc(O)cc1)N1[C@H](c3ccccc3)[C@H](c3ccccc3)OC(=O)[C@H]1[C@@H]2C(=O)N1CCc2cc(OC)c(OC)cc2C1	0.565	0.0501 (inactive)	-0.883 (inactive)	-0.0647 (inactive)	-1.05 (inactive)	0.354	0.628	1.07	0.761	1.32	-0.0188 (inactive)	0.469	1.22 (inactive)	0.141 (inactive)	0.203 (inactive)	0.286 (inactive)	0.212	0.611 (inactive)	0.522 (inactive)	1.02
COCCOC(=O)N1C(=O)[C@@]2(c3cc(C#Cc4ccc(OC)cc4)ccc31)[C@H](c1ccc(OCCO)cc1)N1[C@H](c3ccccc3)[C@H](c3ccccc3)OC(=O)[C@H]1[C@@H]2C(=O)N1CCCCCCC1	0.713	-3.28 (inactive)	-1.44 (inactive)	0.891 (inactive)	-0.498 (inactive)	2.42	1.65	0.666	1.71	2.02	0.543 (inactive)	2.74	2 (inactive)	0.481 (inactive)	0.306 (inactive)	0.0489 (inactive)	1.59	0.928 (inactive)	0.274 (inactive)	1.19
